In PubChem BioAssay (NCATS):
Inconclusive results are not listed. Unmarked numbers belong to inactive results. The source made the active and inactive calls. Calls follow the shape of the dose curve; as a rule, active = well fitted curve in either direction with a large enough effect (not every such curve was filed as active); inconclusive = small, poorly fitted or top-dose-only effect, or another doubt; inactive = flat fitted curve, though single readings scatter.

Biological target: Mitogen-activated protein kinase 10 (Mus musculus) (UniProt Q61831)
Test: JNK3 AlphaScreen Assay (AID 530);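 also: kinase came from lysate of stimulated human HepG2 cells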
Details: JNK3 lysate, c-Jun phosphorylation; series mostly up to 57.1 µM; activity change, negative = inhibition: at the top concentration
Description: NIH Chemical Genomics Center [NCGC]
NIH Molecular Libraries Screening Centers Network [MLSCN]
The c-jun N-terminal kinase (JNK) family are serine/threonine protein kinases that phosphorylate c-jun, a component of the transcription factor […] (AP-1). JNK kinases are members of the mitogen-activated protein kinase family including the extracellular regulated kinases and p38 kinases. Three JNK genes (JNK 1, 2, and 3) have been identified in humans so far. JNK1 and JNK2 have a broad distribution and JNK3 is primarily found in neuronal tissues and cardiac myocytes.
JNK3 has been under consideration as a target for the treatment of neurodegenerative disorders. […] JNK pathway is also involved in pathological process in a mouse model of Parkinson's disease (Xia et al., 2001).
Given these potential tissue distributions and links to neuroprotection, JNK3 inhibitors should provide useful investigational tools to study the role of this kinase in several diseases including, arthritis, stroke, myocardial infarction, ischemic injury and Parkinson's disease.
A homogeneous AlphaScreen is developed to measure the activity of JNK3. AlphaScreen is a two bead-based proximity-dependent chemical energy transfer luminescent assay platform. The phosphorylation of a biotinylated c-jun substrate by JNK3 can be detected with an antibody raised against phosphorylated c-jun. This process brings streptavidin donor beads and Protein-A acceptor beads to within a proximity range of <200 nm, and subsequently lead a chemical luminescent reaction upon exciting donor beads with 680 nm laser excitation light. Inhibition of JNK3 activity by small molecules and subsequent decrease in the antibody binding to biotinylated c-jun could attenuate or abolish this chemical luminescent reaction.
Yang DD, Kuan CY, Whitmarsh AJ, Rincon M, Zheng TS, Davis RJ, Rakic P and Flavell RA (1997) Absence of excitotoxicity-induced apoptosis in the hippocampus of mice lacking the Jnk3 gene. Nature 389:865-870. [PMID: 9349820]
Herdegen T, Claret FX, Kallunki T, Martin-Villalba A, Winter C, Hunter T, and Karin M (1998) Lasting N-terminal phosphorylation of c-Jun and activation of c-Jun N-terminal kinases after neuronal injury. J.Neurosci. 18:5124-5135. [PMID: 9651196]
Xia XG, Harding T, Weller M, Bieneman A, Uney JB and Schulz JB (2001) Gene transfer of the JNK interacting protein-1 protects dopaminergic neurons in the MPTP model of Parkinson's disease. Proc.Natl.Acad.Sci.U.S.A. 98:10433-10438.
NCGC Assay Protocol Summary:
GST-cJun (1-79) (Stratagene, La Jolla CA, #205145) was biotnylated by PerkinElmer (PerkinElmer-BioSignalInc. Montreal, Canada) and was detectable by the streptavidin Donor beads. Anti-(phospho)cJun (Ser73) antibody was from UpState (Charlottesvilles, VA, #06-659). JNK3-containing lysates were generated from HepG2 cells and pre-activated by interleukin1-beta and tumor necrosis factor alpha. All reagents were stored at -20 C before using. Phosphorylated biotinylated-GST-cJun was recognized by Anti-(phospho)cJun (Ser73) antibody and this process brings acceptor and donor beads together. Therefore JNK3 phosphorylation of cJun can be measured by Alpha reading by EnVision (PerkinElmer, Boston, MA).
The composition of kinase buffer was (in mM) 20 tris- HCl (pH 7.6) 10 MgCl2, 1 DTT, and 0.1 Na3VO4 and 0.01% Tween-20. Beads were diluted in detection buffer containing (in mM) 20 tris-HCl (pH 7.7), 20 NaCl and 80 EDTA and 0.3% BSA. The assay was performed at room temperature. All compounds were screened as titrations from 0.6 nM to 46 uM final concentration. The assay was performed in 1536-well format (white solid bottom and untreated) as follows:
Sequence,Parameter,Value,Description
1,Reagent,3 uL,Biotin-GST-cJun, Anti-(phospho)cJun and pre-activated JNK3-containing lysates
2,Compound,23 nL,Final concentration was 0.6nM to 46uM
3,Time,15 minutes,Room Temperature
4,Reagent,1 uL,ATP final concentration 10uM
6,Reagent,0.5 uL,2ng/well bead mixture
[…]
% is scaled to controls: 0 for no effect and ±100 for the full control effect.

SMILES | activity change, negative = inhibition | outcome
ClCBr | 17.8% | 
CS(=N)(=O)CC[C@@H](N)C(=O)O (stereo not given in full) |  | inactive
C[C@H](NC(C)(C)C)C(=O)c1cccc(Cl)c1 |  | inactive
c1csc(CN2CCC3(CCNCC3)CC2)n1 | 3.73% | 
ClC(Cl)=C(Cl)Cl |  | inactive
COc1ccc(NC(=O)N2CC[C@@]3(CCCN(C(=O)Oc4ccccc4)C3)C2)cc1 | -2.7% | 
COc1cc2c(c(OC)c1OC)-c1ccc(O)c(=O)cc1[C@H](N)CC2 | -3.18% [at 25.6 µM] | 
NC(=S)Nc1ccccc1 |  | inactive
CN1CC[C@]2(C)c3cc(O)ccc3N(C)[C@@H]12 |  | inactive
Nc1ccc(Br)cc1 | 5.29% | 
COC1=C[C@H]2C3=C([C@H]2C1=O)[C@H](NC(C)=O)CCc1cc(OC)c(OC)c(OC)c13 | -4.76% [at 25.6 µM] | 
CN1CCC2=C[C@H](O)[C@@H]3OC(=O)c4cc5c(cc4[C@H]3[C@H]21)OCO5 | 2.09% [at 25.6 µM] | 
Clc1nc(Cl)nc(Nc2ccccc2Cl)n1 | -13% | 
C[C@@]12CC[C@H](O)C[C@@H]1CC[C@H]1[C@H]2CC[C@@]2(C)[C@@H](C3=CC(=O)OC3)CC[C@]12O | 4.11% [at 25.6 µM] | 
CC(C)[C@@]1(NC(=O)[C@@H]2C[C@H]3c4cccc5[nH]cc(c45)C[C@@H]3N(C)C2)O[C@]2(O)[C@H]3CCCN3C(=O)[C@H](Cc3ccccc3)N2C1=O | -5.92% [at 25.6 µM] | 
C[C@@]12CCC(=O)C=C1C=C[C@H]1[C@H]3CC[C@](O)(CCC(=O)O)[C@]3(C)CC[C@@H]12 | 1.73% [at 25.6 µM] | 
CCSC(=O)Cl | 12.5% | 
C=C(Cl)Cl | 20.3% | 
Clc1ccc2ccccc2c1 | 9.43% | 
C[C@@]12CC[C@H]3[C@@H](CC[C@]4(O)C[C@H](O)CC[C@@]34C=O)[C@]1(O)CC[C@@H]2C1=CC(=O)OC1 | 0.767% [at 25.6 µM] | 

SMILES | activity change, negative = inhibition | outcome
CN1Cc2c(ccc3c2OCO3)[C@@H]2[C@@H](O)Cc3cc4c(cc3[C@@H]21)OCO4 |  | inactive
c1cnc(N2CCC3(CCNCC3)CC2)nc1 | -8.33% | 
O=C1C=C2C=C[C@H]3C[C@@]2(O1)[C@H]1CCCCN31 |  | inactive
O=C(Oc1ccccc1)N1CCC2(CCN(Cc3nccs3)CC2)CC1 | 1.35% | 
CN1CC[C@@]2(CCCN(C(=O)c3ccco3)C2)C1 | 0.198% | 
CN(C)C(=O)Oc1cc(OC(=O)N(C)C)cc([C@@H](O)CNC(C)(C)C)c1 | 0.816% [at 25.6 µM] | 
c1ccc(N2CCC3(CCNCC3)CC2)cc1 | -22.8% | 
O=c1ccc2cc(O[C@H]3O[C@@H](CO)[C@@H](O)[C@@H](O)[C@@H]3O)c(O)cc2o1 | -1.56% [at 25.6 µM] | 
C[C@@H]1NCCc2cc(O)c(O)cc21 | 0.17% [at 25.6 µM] | 
Nc1c(Cl)c(Cl)nc(C(=O)O)c1Cl | 27.1% | 
CC(C)CN1CCCC2(CCN(C(=O)c3ccncc3)CC2)C1 | 2.34% | 
c1cnc(N2CC3(CCNCC3)C2)nc1 | 5.07% | 
O=C(Oc1ccccc1)N1CCC2(CCCN(C(c3ccccc3)c3ccccc3)C2)CC1 | -1.67% | 
CN1[C@@H]2CC[C@H]1CC(O)C2 (stereo not given in full) | 3.34% [at 25.6 µM] | 
CCN1C[C@@]2(COC)CC[C@H](O)[C@@]34[C@@H]2C[C@@H]([C@@H]13)[C@]1(O)C[C@@H](OC)C2C[C@H]4[C@H]1[C@H]2OC(C)=O | -1.83% [at 25.6 µM] | 
ClC1=C(Cl)C2(Cl)C3C4C=CC(C4)C3C1(Cl)C2(Cl)Cl (stereo not given) | -6.9% | 
c1ccc(N=Nc2ccccc2)cc1 | 11.6% | 
CN1CCC2(CC1)CCN(C(=O)Oc1ccccc1)CC2 | 3.82% | 
c1cc(CN2CCCC3(CCNCC3)C2)ccn1 | 2.05% | 
COc1cc(C(=O)OC2C[C@H]3CC[C@@H](C2)N3C)ccc1O (stereo not given in full) | -3.47% [at 25.6 µM] | 
